In PubChem BioAssay:
Active and inactive are the calls of the source. Unless noted, no rule for the calls is given here.

What was measured:
[1] = test system: Wnt5a (protein binding on small-molecule microarray); assay: small molecules binding Wnt5a protein – biophysical, small-molecule microarray, 635/667 nm fluorescence, primary screen (AID 1142); conditions: 635 nm fluorescence, higher = more signal;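 also: fluorescence read at 667 nm with signal to noise per printed feature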
[2] = ATP-based viability of Huh7 replicon cells – cell-based, CellTiter-Glo luminescence, basal, 48 h, cytotoxicity control for HCV replication inhibitor project, primary screen (AID 1143); conditions: higher = more signal, called active from +8 up or from −8 down;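 also: Huh7 hepatoma cells carrying a hepatitis C replication reporter with no stimulus; test concentration not given here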
[3] = Pseudomonas biofilm growth suppression – PAO1 strain, BacTiter-Glo luminescence, LB-PBS, primary screen (AID 1144); conditions: P. aeruginosa PAO1 biofilm, 12 h, higher = more signal
[4] = basal CRE-LacZ reporter activity in PC12 – cell-based, unstimulated, primary screen (AID 1145); conditions: no forskolin, luminescence, 4.5 h, higher = more signal, called active from +8 up or from −8 down
[5] = forskolin-driven CRE-LacZ activity in PC12 – cell-based, CRE-LacZ reporter, forskolin-stimulated, primary screen (AID 1146); conditions: luminescence, 4.5 h, higher = more signal, called active from +8 up or from −8 down;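 also: PC12 cells with 6xCRE LacZ reporter stimulated by forskolin 10 µM; beta-galactosidase reporter signal reflecting CREB driven transcription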
[6] = target: Streptavidin (Streptomyces avidinii) (UniProt P22629); assay: compounds binding control protein streptavidin – biophysical, small-molecule microarray, 635/667 nm fluorescence, artefact control for SMM compound annotation, primary screen (AID 1147); conditions: higher = more signal;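 also: signal reflects streptavidin binding to arrayed compounds as a control protein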
[7] = probe aInhba binding on compound microarray – biochemical, small-molecule microarray, 635/667 nm fluorescence, primary screen (AID 1148); conditions: higher = more signal;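 also: score merges 667nm spot fluorescence with signal-to-noise for antibody binding to printed compounds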
Torsin-1A (Homo sapiens) [8] = target: Torsin-1A (Homo sapiens) (UniProt O14656); assay: TOR1A wild-type binding on microarray – cell lysate, small-molecule microarray, lysate, 635/667 nm, primary screen (AID 1149); conditions: COS7 hTOR1A-WT lysate, 635 nm fluorescence, higher = more signal
Torsin-1A (Homo sapiens) [9] = target: Torsin-1A (Homo sapiens) (UniProt O14656); assay: torsin A mutant lysate binding on microarrays – cell lysate, small-molecule microarray, COS7 lysate, 635/667 nm fluorescence, primary screen (AID 1150); conditions: COS7 hTOR1A mutant lysate, 635 nm fluorescence, higher = more signal;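 also: score pools 667 nm emission and signal to noise measuring lysate protein binding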
[10] = test system: Sonic hedgehog protein (Shh); assay: Sonic hedgehog microarray binding compounds – biochemical, small-molecule microarray, 635/667 nm fluorescence, primary screen (AID 1151); conditions: 635 nm fluorescence, higher = more signal;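 also: Shh protein binding to compounds spotted on small-molecule microarray slides; score combines spot fluorescence intensity with signal-to-noise across triplicate slides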

Torsin-1A (Homo sapiens), sequence (O14656 whole entry, looked up): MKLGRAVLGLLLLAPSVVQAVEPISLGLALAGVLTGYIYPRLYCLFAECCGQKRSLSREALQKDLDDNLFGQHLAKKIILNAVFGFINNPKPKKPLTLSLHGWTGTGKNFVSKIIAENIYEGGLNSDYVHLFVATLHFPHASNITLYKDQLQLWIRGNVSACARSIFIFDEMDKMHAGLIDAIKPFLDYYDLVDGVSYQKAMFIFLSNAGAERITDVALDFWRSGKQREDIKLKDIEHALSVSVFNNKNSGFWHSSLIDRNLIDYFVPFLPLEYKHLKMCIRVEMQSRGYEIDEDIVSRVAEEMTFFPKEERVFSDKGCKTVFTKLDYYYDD
Streptavidin (Streptomyces avidinii), sequence (P22629 whole entry, looked up): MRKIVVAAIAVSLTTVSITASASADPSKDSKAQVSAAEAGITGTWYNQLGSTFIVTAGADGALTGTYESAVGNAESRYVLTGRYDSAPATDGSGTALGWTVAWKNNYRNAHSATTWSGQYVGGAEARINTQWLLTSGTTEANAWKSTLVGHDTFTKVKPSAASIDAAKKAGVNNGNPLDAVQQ

SMILES | composite z-score [1] | z-score [2] | z-score [3] | z-score [4] | z-score [5] | composite z-score [6] | composite z-score [7] | composite z-score (Torsin-1A (Homo sapiens) [8]) | composite z-score (Torsin-1A (Homo sapiens) [9]) | composite z-score [10]
CC(C)C[C@@H]1NC(=O)[C@H]2C[C@@H](C(=O)NCCCCCCNC(=O)CS)[C@@H](c3ccc(O)cc3)N2C1=O | 0.472 | 1.03 (inactive) | -1.02 (inactive) | -0.805 (inactive) | -0.732 (inactive) | -0.406 | -0.179 | 1 | 0.766 | 1.84
COc1cccc(C[C@H]2C[C@@H](CO[Si](C(C)C)(C(C)C)C(C)C)N3C(=O)[C@@]4(C(C)=O)O[C@@]23[C@@H]2C(=O)N(C)C(=O)[C@@H]24)c1 | 0.0121 | -2.38 (inactive) | 0.333 (inactive) | 0.222 (inactive) | -0.065 (inactive) | 0.0285 | 0.2 | 0.241 | 0.0185 | 1.3
Cc1ccc(F)cc1S(=O)(=O)N[C@@H]1CCN(Cc2ccc3c(c2)OCO3)C1 | -0.212 | -1.51 (inactive) | -0.455 (inactive) | 1.22 (inactive) | -0.714 (inactive) | -0.194 | -0.128 | 0.241 | 0.0733 | -0.0547
CC(C)C[C@H]1NC(=O)[C@@H](C)NC(=O)[C@@]23C(=O)N[C@@H](Cc4ccccc4)C2[C@H](C)[C@@]2(C)O[C@H]2C3/C=C/C/C=C\CNC1=O (stereo not given in full) | -0.134 | -0.332 (inactive) | 0.541 (inactive) | 1.94 (inactive) | -0.435 (inactive) | -0.535 | -0.218 | -0.0221 | -0.145 | 1.41
CC(C)C[C@@H]1NC(=O)[C@H]2C[C@@H](C(=O)NCCCCCNC(=O)CS)[C@@H](c3ccc(O)cc3)N2C1=O | 0.702 | -0.153 (inactive) | -0.215 (inactive) | 0.135 (inactive) | -0.908 (inactive) | 0.413 | -0.116 | 0.6 | 0.997 | 1.35
O=C1C2C=CC(C(O)c3cccc(O)c3)N(Nc3ccccc3F)C2C(=O)N1c1ccccc1 (stereo not given) | -0.333 | -6.08 (inactive) | -2.21 (inactive) | -0.471 (inactive) | -0.556 (inactive) | -0.344 | -0.21 | -0.701 | 0.239 | 0.0048
CCCC=C(CCC)[C@@H](NC(=O)c1ccccc1)c1ccc(C(=O)OC)cc1 | 0.675 | -4.41 (inactive) | -0.947 (inactive) | -0.379 (inactive) | 0.0425 (inactive) | -0.0576 | 0.326 | 0.615 | 0.546 | 0.293
CCCCCN1CC=CC23O[C@@H]4C=CCOC(=O)[C@@H]4[C@H]2C(=O)N(CCCCCO)[C@@H]3C1=O (stereo not given in full) | -0.659 | -0.211 (inactive) | -1.51 (inactive) | -1.45 (inactive) | -0.151 (inactive) | -0.735 | -0.213 | 0.459 | 2.16 | 0.32
CC(C)C[C@@H]1NC(=O)[C@@]23C(=O)N[C@@H](Cc4ccccc4)C2[C@H](C)[C@@]2(C)O[C@H]2C3/C=C/C/C=C\CNC(=O)[C@@H](CC(C)C)NC1=O (stereo not given in full) | 0.0669 | -0.91 (inactive) | 0.587 (inactive) | 2.66 (inactive) | 0.158 (inactive) | -0.463 | -0.128 | 0.295 | 0.068 | 1.39
C=CCC(OC(C)=O)[C@@H]1[C@@H](N(Cc2cc3ccccc3o2)C(=O)Cc2ccc(OC)cc2)c2cc(OCCCO)ccc2N1C(=O)Cc1ccc2ccccc2c1 (stereo not given in full) | -0.211 | -0.392 (inactive) | 0.334 (inactive) | 1.25 (inactive) | 0.775 (inactive) | 0.0489 | -0.155 | -0.773 | -1.01 | -0.155
CCCCCCc1nc(-c2ccc(OC)nc2)cc2c1[Si](C(C)C)(C(C)C)OC2 | -0.446 | -3.35 (inactive) | -0.757 (inactive) | -0.36 (inactive) | -0.565 (inactive) | 0.151 | -0.0963 | -0.734 | 0.706 | -0.0247
C=C(CCCC)/C(=C/C[C@H](OC(C)=O)c1cccc(OCCO)c1)c1cc(C(=O)OC)ccc1OC | -0.229 | -0.845 (inactive) | 0.0689 (inactive) | 12.1 (active) | -0.834 (inactive) | -0.77 | -0.0059 | -0.552 | -0.426 | 0.454
C=C(COC)C(=O)CC[C@@H](OC(C)=O)c1ccc(OCCO)cc1 | 0.284 | -0.354 (inactive) | -0.176 (inactive) | 0.625 (inactive) | 8.41 (active) | -0.0368 | -0.0523 | 1.82 | -0.241 | 1.64
COCCOC(=O)N1C(=O)[C@@]2(c3cc(C#CC4(O)CCCCCC4)ccc31)[C@H](C(=O)N1CCc3cc(OC)c(OC)cc3C1)[C@H]1C(=O)O[C@H](c3ccccc3)[C@H](c3ccccc3)N1[C@@H]2c1ccc(O)cc1 | 0.869 | -1.83 (inactive) | 0.0231 (inactive) | 1.68 (inactive) | 8.06 (active) | 0.398 | 0.306 | 1.25 | 0.538 | 0.774
CC(c1ccccc1)C(O)C1C=CC2C(=O)N(c3ccccc3)C(=O)C2N1Nc1ccc(C#N)cc1 (stereo not given) | 0.644 | -0.661 (inactive) | -1.26 (inactive) | -0.136 (inactive) | 0.721 (inactive) | 0.17 | 0.179 | 0.618 | 0.739 | 1.18
COC(=O)Cn1c(C(=O)N(C)C)cc2c1C[C@H]1CN(C(=O)c3ccccc3)[C@@](Cc3ccc(OC)cc3)(C(=O)OC)[C@@H]21 | 1.09 | -1.99 (inactive) | 0.655 (inactive) | 0.966 (inactive) | 0.353 (inactive) | 0.896 | 0.438 | 0.244 | 0.0985 | -0.333
COCCOC(=O)N1C(=O)[C@@]2(c3cc(C#Cc4ccc(OC)cc4)ccc31)[C@H](C(=O)Nc1nc3ccccc3s1)[C@H]1C(=O)O[C@H](c3ccccc3)[C@H](c3ccccc3)N1[C@@H]2c1ccccc1OCCO | 0.0516 | -4.28 (inactive) | -1.6 (inactive) | -1.7 (inactive) | -1.44 (inactive) | 0.299 | -0.0566 | 0.245 | 0.243 | 1.34
COCCOC(=O)N1C(=O)[C@@]2(c3cc(C#CC4=CCCCC4)ccc31)[C@H](C(=O)N1CCN(c3ncccn3)CC1)[C@H]1C(=O)O[C@H](c3ccccc3)[C@H](c3ccccc3)N1[C@@H]2c1ccccc1OCCO | 0.337 | -5.9 (inactive) | -2.51 (inactive) | -2.11 (inactive) | -1.32 (inactive) | 0.496 | -0.0332 | 0.825 | 0.598 | 1.47
C=C(C(=O)CC[C@@H](OC(C)=O)c1cccc(OCCO)c1)C(C)C | -0.162 | -0.344 (inactive) | 0.0482 (inactive) | 2.29 (inactive) | 1.23 (inactive) | -0.377 | 0.0053 | 1.93 | 0.456 | 2
O=C1O[C@H](c2ccccc2)[C@H](c2ccccc2)N2[C@H]1[C@@H](C(=O)N1CCN(c3ncccn3)CC1)[C@]1(C(=O)Nc3ccccc31)[C@H]2c1ccc(O)cc1 | 0.186 | -2.48 (inactive) | -0.151 (inactive) | 0.299 (inactive) | -0.682 (inactive) | -0.0699 | 0.0018 | 0.103 | 0.799 | 0.0388
COc1cc2c(cc1O)C(c1ccc(CN3CCCC3)cc1)N(Cc1ccc([N+](=O)[O-])o1)CC2 (stereo not given) | -0.176 | -0.192 (inactive) | 0.85 (inactive) | 0.299 (inactive) | 0.292 (inactive) | -0.231 | -0.105 | 0.714 | 0.623 | -0.0987
CCCCC=C[C@@H](NC(=O)c1ccc(C(F)(F)F)cc1)c1ccccc1 | -0.467 | -0.954 (inactive) | 1.03 (inactive) | 0.19 (inactive) | 1.47 (inactive) | -0.683 | -0.105 | -0.652 | -0.951 | -0.845
